In PubChem BioAssay (NCATS):
Inconclusive results are not listed. Active and inactive are the calls of the source. Unless noted, the call rests on the fitted dose curve; in most records, active means well fitted curve in the direction sought with a large enough effect; inconclusive means small, poorly fitted or top-dose-only effect, or another doubt; inactive means no such curve, though single readings can be large; an effect the other way counts as inactive or inconclusive.

What was measured:
[1] = NS1 protein of Zika virus - qHTS assay to identify small molecule inhibitors in human HEK 293 cells (AID 1347053); further: series mostly up to about 46 µM; nearly all actives have a fitted effect of over 55% in size
Method in brief: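 Following 20 h seeding, HEK 293 cells took compound, then 1 h later ZIKV MR766 (MOI = 0.5). Incubation ran 24 h at 37 C before TR-FRET detection of NS1; a drop in signal indicates inhibition.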

[2] = qHTS of pediatric cancer cell lines to identify multiple opportunities for drug repurposing: Primary screen for TC32 cells (AID 1347089); further: nearly all actives have a fitted effect of over 60% in size
Method in brief: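 In the primary qHTS, MIPE compounds were tested at 11 concentrations (0.78 nM to 46 µM) and NPC compounds at 8 (0.59 nM to 46 µM) on TC32 cells for 48 h. CellTiter-Glo luminescence gave viability.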

[3] = qHTS of pediatric cancer cell lines to identify multiple opportunities for drug repurposing: Primary screen for DAOY cells (AID 1347090); further: series mostly up to about 46 µM; nearly all actives have a fitted effect of over 55% in size
Method in brief: (§1)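 Eight- or eleven-point concentration series, 48 h treatment at 37 degrees C in growth media; readout CellTiter-Glo luminescence. Potency and efficacy were taken from the concentration-response curves.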

[4] = qHTS of pediatric cancer cell lines to identify multiple opportunities for drug repurposing: Primary screen for SJ-GBM2 cells (AID 1347091)
Method in brief: as §1

[5] = qHTS of pediatric cancer cell lines to identify multiple opportunities for drug repurposing: Primary screen for A673 cells (AID 1347092); further: nearly all actives have a fitted effect of over 45% in size
Method in brief: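 48 h compound exposure, A673, 500-1,000 cells/well, 37 degrees C/5% CO2. MIPE: 11-point, 0.78 nM-46 µM; NPC: 8-point, 0.59 nM-46 µM (final). Readout CellTiter-Glo luminescence after 15 min RT.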

[6] = qHTS of pediatric cancer cell lines to identify multiple opportunities for drug repurposing: Primary screen for SK-N-MC cells (AID 1347093); further: series mostly up to about 46 µM
Method in brief: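 Metabolically active cells were quantified by ATP-dependent luminescence (CellTiter-Glo, 15 min at room temperature) following 48 h treatment. Cells had been plated at 500-1,000 per well and settled for 5 h beforehand.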

[7] = qHTS of pediatric cancer cell lines to identify multiple opportunities for drug repurposing: Primary screen for BT-37 cells (AID 1347094); further: series mostly up to about 57 µM
Method in brief: (§2)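 CRCs from 8- or 11-point titrations (lowest final 0.59 nM NPC, 0.78 nM MIPE). Cell viability: CellTiter-Glo after 48 h incubation, 15 min room-temperature development, luminescence imaging.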

[8] = qHTS of pediatric cancer cell lines to identify multiple opportunities for drug repurposing: Primary screen for NB-EBc1 cells (AID 1347095)
Method in brief: as §2

[9] = qHTS of pediatric cancer cell lines to identify multiple opportunities for drug repurposing: Primary screen for U-2 OS cells (AID 1347096); further: nearly all actives have a fitted effect of over 50% in size
Method in brief: (§3)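 Cells (500-1,000/well) in growth media were settled 5 h at 37 degrees C, then given compounds for 48 h. Viability was read as CellTiter-Glo luminescence. Primary runs used MIPE at 11 points (0.78 nM-46 µM) and NPC at 8 points (0.59 nM-46 µM); follow-ups used 11 points.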

[10] = qHTS of pediatric cancer cell lines to identify multiple opportunities for drug repurposing: Primary screen for Saos-2 cells (AID 1347097); further: nearly all actives have a fitted effect of over 40% in size
Method in brief: as §2

[11] = qHTS of pediatric cancer cell lines to identify multiple opportunities for drug repurposing: Primary screen for SK-N-SH cells (AID 1347098);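 further: DMSO served as neutral control and bortezomib at 2.3 µM as positive control; nearly all actives have a fitted effect of over 65% in size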
Method in brief: (§4)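 Cells (500-1,000/well) rested 5 h, then received compounds for 48 h; metabolically active cells were measured by CellTiter-Glo luminescence. Final concentrations spanned up to 46 µM (MIPE, 11-point) or 0.59 nM-46 µM (NPC, 8-point) in primary screens, 11-point in follow-ups.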

[12] = qHTS of pediatric cancer cell lines to identify multiple opportunities for drug repurposing: Primary screen for NB1643 cells (AID 1347099); further: nearly all actives have a fitted effect of over 50% in size
Method in brief: as §2

[13] = qHTS of pediatric cancer cell lines to identify multiple opportunities for drug repurposing: Primary screen for LAN-5 cells (AID 1347100)
Method in brief: as §3

[14] = qHTS of pediatric cancer cell lines to identify multiple opportunities for drug repurposing: Primary screen for BT-12 cells (AID 1347101); further: nearly all actives have a fitted effect of over 25% in size
Method in brief: as §4

[15] = qHTS of pediatric cancer cell lines to identify multiple opportunities for drug repurposing: Primary screen for Rh18 cells (AID 1347102); further: nearly all actives have a fitted effect of over 65% in size
Method in brief: as §3

[16] = qHTS of pediatric cancer cell lines to identify multiple opportunities for drug repurposing: Primary screen for OHS-50 cells (AID 1347103); further: nearly all actives have a fitted effect of over 40% in size
Method in brief: as §4

[17] = target: T1, Tyrosine-protein phosphatase non-receptor type substrate 1 (Homo sapiens) + Leukocyte surface antigen CD47 (Homo sapiens) (UniProt P78324+Q08722); assay: CD47-SIRPalpha protein protein interaction - LANCE assay qHTS validation (AID 1347057; active means well fitted curve in the direction sought with a large enough effect in the signal ratio, with a control signal flat, not every such curve was filed as active; the % refers to the signal ratio; further: series mostly up to about 38 µM)
T1 sequence (P78324 whole entry, looked up): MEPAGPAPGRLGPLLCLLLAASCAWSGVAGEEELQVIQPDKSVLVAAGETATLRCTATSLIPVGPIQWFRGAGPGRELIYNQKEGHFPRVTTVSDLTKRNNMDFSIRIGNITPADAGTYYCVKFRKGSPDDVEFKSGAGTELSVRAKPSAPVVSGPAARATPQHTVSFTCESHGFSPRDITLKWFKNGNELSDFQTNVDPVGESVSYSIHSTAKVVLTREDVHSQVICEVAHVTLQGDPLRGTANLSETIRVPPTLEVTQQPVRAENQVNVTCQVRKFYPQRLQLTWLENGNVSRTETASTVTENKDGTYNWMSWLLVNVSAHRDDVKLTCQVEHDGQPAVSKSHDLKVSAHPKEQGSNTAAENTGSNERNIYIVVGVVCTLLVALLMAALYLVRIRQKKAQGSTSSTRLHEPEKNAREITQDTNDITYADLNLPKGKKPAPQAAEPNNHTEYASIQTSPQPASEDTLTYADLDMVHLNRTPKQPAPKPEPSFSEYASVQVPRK
T1 sequence (Q08722 whole entry, looked up): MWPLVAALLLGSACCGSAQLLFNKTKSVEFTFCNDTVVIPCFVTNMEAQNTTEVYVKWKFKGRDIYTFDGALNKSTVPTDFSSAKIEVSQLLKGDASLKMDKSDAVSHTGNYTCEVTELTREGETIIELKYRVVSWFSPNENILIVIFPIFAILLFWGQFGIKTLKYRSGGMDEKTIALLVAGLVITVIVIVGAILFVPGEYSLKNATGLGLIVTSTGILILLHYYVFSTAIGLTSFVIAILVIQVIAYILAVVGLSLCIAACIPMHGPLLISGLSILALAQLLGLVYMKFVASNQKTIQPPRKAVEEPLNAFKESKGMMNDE
Method in brief: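 First, His-tagged CD47 and Eu-labelled anti-His antibody met the compound for 30 min; next, site-specifically biotinylated SIRPalpha was added for 30 min; finally streptavidin-APC was added before reading the TR-FRET ratio.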

[18] = target: T1, Tyrosine-protein phosphatase non-receptor type substrate 1 (Homo sapiens) + Leukocyte surface antigen CD47 (Homo sapiens); assay: CD47-SIRPalpha protein protein interaction - HTRF assay qHTS validation (AID 1347058; active means well fitted curve in the direction sought with a large enough effect in the signal ratio, not every such curve was filed as active; the % refers to the signal ratio; further: series mostly up to about 38 µM)
Method in brief: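 TR-FRET read (Ch1/Ch2 ratio) of soluble extracellular CD47 and Avi-biotinylated SIRPalpha domains in PBS pH 7.4 with 0.05% IGEPAL; 7-point compound titration. Sequential 30 min room-temperature steps; non-biotinylated SIRPalpha as control inhibitor.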

[19] = target: T1, Tyrosine-protein phosphatase non-receptor type substrate 1 (Homo sapiens) + Leukocyte surface antigen CD47 (Homo sapiens); assay: CD47-SIRPalpha protein protein interaction - Alpha assay qHTS validation (AID 1347059);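 further: bead proximity luminescence from CD47 binding SIRPalpha after compound preincubation with SIRPalpha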
Method in brief: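 Soluble extracellular domains: Avi-tag biotinylated SIRPalpha (25 nM) preincubated 30 min RT with compound, then 6His-CD47 (12.5 nM) 30 min; Ni-NTA acceptor and streptavidin donor beads (10 ug/mL) 30 min, AlphaScreen read. PBS pH 7.4, 0.05% IGEPAL.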

[20] = target: Parathyroid hormone/parathyroid hormone-related peptide receptor (Homo sapiens) (UniProt Q03431); assay: qHTS for PTHR1 Agonists: Optimization Screen against the NCGC LOPAC library (AID 1347079);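 further: GloSensor cAMP luminescence in HEK-293 GP2 cells expressing human PTHR1 with IBMX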
Chain of Parathyroid hormone/parathyroid hormone-related peptide receptor (Homo sapiens) (Q03431 whole entry, looked up): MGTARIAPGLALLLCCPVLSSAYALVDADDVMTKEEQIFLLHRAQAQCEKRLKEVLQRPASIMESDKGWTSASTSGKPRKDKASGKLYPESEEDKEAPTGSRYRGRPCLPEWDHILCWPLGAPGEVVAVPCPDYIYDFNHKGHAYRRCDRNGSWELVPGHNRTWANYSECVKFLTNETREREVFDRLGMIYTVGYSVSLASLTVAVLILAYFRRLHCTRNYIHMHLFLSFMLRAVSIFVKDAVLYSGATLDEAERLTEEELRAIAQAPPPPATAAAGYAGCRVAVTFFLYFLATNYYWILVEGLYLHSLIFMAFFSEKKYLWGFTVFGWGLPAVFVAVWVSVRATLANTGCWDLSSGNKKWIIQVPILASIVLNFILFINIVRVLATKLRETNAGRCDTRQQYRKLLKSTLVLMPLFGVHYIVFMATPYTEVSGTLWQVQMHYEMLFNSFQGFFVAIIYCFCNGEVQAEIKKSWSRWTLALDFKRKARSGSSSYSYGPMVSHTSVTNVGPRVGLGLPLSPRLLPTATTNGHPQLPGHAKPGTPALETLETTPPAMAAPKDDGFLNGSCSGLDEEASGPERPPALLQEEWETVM
Method in brief: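 Compounds were tested across a qHTS titration. PTHR1-expressing GP2 cells report cAMP rises via GloSensor luminescence after 1 hr compound exposure at 37C with IBMX present.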

Measured: Potency

OCCOCCN1CCN(C2=Nc3ccccc3Sc3ccccc32)CC1
not listed: [16] | [17] | [18] | [19] | [20]
inactive: all other assays above

NCc1ccccc1Sc1ccccc1CO
not listed: [15] | [16] | [17] | [18] | [19] | [20]
inactive: all other assays above

CC(=O)OCC(=O)[C@H]1CC[C@H]2[C@@H]3CCC4=CC(=O)CC[C@]4(C)[C@H]3CC[C@]12C
not listed: [16] | [17] | [18] | [19] | [20]
inactive: all other assays above

COc1ccc(/C=N/NC(=O)c2ccncc2)cc1OC
not listed: [17] | [18] | [19] | [20]
inactive: all other assays above

CC(O)Cn1cnc2c1c(=O)n(C)c(=O)n2C (stereo not drawn)
not listed: [14] | [17] | [18] | [19] | [20]
inactive: all other assays above

CCOC(=O)C(C#N)=C(c1ccccc1)c1ccccc1
not listed: [16] | [17] | [18] | [19] | [20]
inactive: all other assays above

CCCCOC(=O)CC(CC(=O)OCCCC)(OC(C)=O)C(=O)OCCCC
not listed: [16] | [17] | [18] | [19] | [20]
inactive: all other assays above

CCCCCCCCCCCCCCC[C@H](O)[C@@H](N)CO
not listed: [13] | [17] | [18] | [19] | [20]
inactive: all other assays above

Nc1ccc(S(=O)(=O)Nc2cnc3ccccc3n2)cc1
not listed: [12] | [17] | [18] | [19] | [20]
inactive: all other assays above

CN1CCN(c2c(F)cc3c(=O)c(C(=O)O)cn4c3c2SCC4)CC1
not listed: [17] | [18] | [19] | [20]
inactive: all other assays above

CC(=O)N[C@@H](CCC(=O)O)C(=O)O
not listed: [12] | [14] | [17] | [18] | [19] | [20]
inactive: all other assays above

CN(C)CCOC(=O)C(c1ccccc1)C1(O)CCCC1 (stereo not drawn)
not listed: [15] | [17] | [18] | [19] | [20]
inactive: all other assays above

Cc1cc2c(OCC(CNC(C)(C)C)OC(=O)c3ccccc3)cccc2[nH]1 (stereo not drawn)
not listed: [17] | [18] | [19] | [20]
inactive: all other assays above

CN=C(N)NCCC[C@H](N)C(=O)O
inactive: [1] | [17] | [18] | [19] | [20]

COc1ccc2c(c1)c1c3n2CCN(C)C3=NCC1
not listed: [17] | [18] | [19] | [20]
inactive: all other assays above

COP(=O)(OC)OC(c1ccc(Cl)cc1)P(=O)(OC)OC (stereo not drawn)
not listed: [12] | [17] | [18] | [19] | [20]
inactive: all other assays above

NC(=O)C1(N2CCCCC2)CCN(CCCC(=O)c2ccc(F)cc2)CC1
not listed: [12] | [14] | [17] | [18] | [19] | [20]
inactive: all other assays above

Cc1cc(C)cc(OCC2CNC(=O)O2)c1 (stereo not drawn)
not listed: [12] | [17] | [18] | [19] | [20]
inactive: all other assays above

CCN(CC)CCOc1ccccc1C(=O)CCc1ccccc1
not listed: [11] | [16] | [17] | [18] | [19] | [20]
inactive: all other assays above

Cc1ccc(S(=O)(=O)NC(=O)NC2CCCC2)cc1
not listed: [14] | [15] | [17] | [18] | [19] | [20]
inactive: all other assays above

O=C(CN1CCN(Cc2ccc3c(c2)OCO3)CC1)N1c2ccccc2Sc2ccccc21
not listed: [14] | [16] | [17] | [18] | [19] | [20]
inactive: all other assays above

COc1ccc(C(=O)c2ccccc2)c(O)c1
not listed: [17] | [18] | [19] | [20]
inactive: all other assays above

O=C1C(CCS(=O)c2ccccc2)C(=O)N(c2ccccc2)N1c1ccccc1 (stereo not drawn)
not listed: [17] | [18] | [19] | [20]
inactive: all other assays above

CC(=O)Nc1ncc([N+](=O)[O-])s1
not listed: [14] | [15] | [17] | [18] | [19] | [20]
inactive: all other assays above

COC(=O)C(c1ccccc1Cl)N1CCc2sccc2C1 (stereo not drawn)
not listed: [16] | [17] | [18] | [19] | [20]
inactive: all other assays above

NS(=O)(=O)c1ccc(Cl)c(S(N)(=O)=O)c1
not listed: [14] | [15] | [17] | [18] | [19] | [20]
inactive: all other assays above

NC(N)=NCc1cccc(I)c1
inactive: [1] | [17] | [19] | [20]

CC(C)(C)NC[C@H](O)COc1nsnc1N1CCOCC1
not listed: [9] | [12]
inactive: all other assays above

CCOC(=O)[C@H](CCc1ccccc1)N[C@@H](C)C(=O)N1[C@H](C(=O)O)C[C@H]2CCCC[C@@H]21
inactive: [1] | [17] | [18] | [19] | [20]

NCCNC(=O)c1ccc(Cl)cn1
not listed: [17] | [18] | [19] | [20]
inactive: all other assays above

CCCCCCCCCCCCCC(=O)OC(C)C
not listed: [14] | [17] | [18] | [19] | [20]
inactive: all other assays above

CC(C)(C)NCC(O)COc1cccc2c1C[C@H](O)[C@H](O)C2 (stereo partly drawn)
not listed: [12] | [17] | [18] | [19] | [20]
inactive: all other assays above

O=C(Nc1cccc(C2=NCCN2)c1)Nc1cccc(C2=NCCN2)c1
not listed: [14] | [17] | [18] | [19] | [20]
inactive: all other assays above

NS(=O)(=O)c1cc(C(=O)O)cc(N2CCCC2)c1Oc1ccccc1
not listed: [12] | [17] | [18] | [19] | [20]
inactive: all other assays above

O=S(=O)(O)c1ccc(O)cc1
not listed: [17] | [18] | [19] | [20]
inactive: all other assays above

CCCCNC(=O)NS(=O)(=O)c1ccc(N)cc1
not listed: [17] | [18] | [19] | [20]
inactive: all other assays above
